The values below come from PubChem BioAssay (NCATS).

A number with no mark means an inactive call. Inconclusive results are not listed. Active and inactive are the calls of the source. The call rests on the fitted dose curve; in most records, active means well fitted curve in the direction sought with a large enough effect; inconclusive means small, poorly fitted or top-dose-only effect, or another doubt; inactive means no such curve, though single readings can be large; an effect the other way counts as inactive or inconclusive.

Assay [1] relates to Nanoluciferase (engineered Oplophorus gracilirostris luciferase). Description: Primary Nanoluciferase (NLuc) qHTS assay for identification of artifact compounds. (AID 1845222). Further: potency means the concentration at half of the fitted maximal effect.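 On activity, negative = inhibition: NLuc secreted into diluted conditioned medium of S16 cells; series mostly up to about 54 µM; 0% = DMSO and -100% = no enzyme.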 The essentials:
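Using secreted nanoluciferase in S16 culture medium (0.22 um filtered, 1:55 dilution), compounds were preincubated 15 min at RT. Signal was generated with Nano-Glo reagent (1:100) over 5 min.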
For orientation: In qHTS, concentration-response curves come from the screen itself.

Assay [2] in a line: Primary redox qHTS assay for identification of artifact compounds. (AID 1845223).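 Further: 0% = DMSO and 100% = reference compound.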 The essentials: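 Amplex Red (25 uM) and HRP (250 mU/mL) in HBSS, with compounds for 15 min, then 250 uM DTT for 30 min, room temperature, dark. Fluorescence 525/598 nm read; normalized to DMSO and 10 uM DA3003; Hill fit.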

As to `COc1cc(N2CCC(N(C)C)CC2)ccc1Nc1ncc(Cl)c(Nc2ccccc2P(C)(C)=O)n1`, the Potency result in assay [1] and in assay [2] was “inactive” each time.

Take `C/C=C(\C)C(=O)OC[C@H]1O[C@H](O[C@H]2O[C@H](CO)[C@@H](OC(=O)/C(C)=C/C)[C@H](O)[C@H]2O[C@@H]2O[C@H](CO)[C@@H](O)[C@H](O)[C@H]2O)[C@H](O[C@@H]2O[C@H](CO)[C@@H](O)[C@H](O)[C@H]2O)[C@@H](O)[C@@H]1O`: in assay [1], the activity, negative = inhibition was 0% [at 11.6 µM]. The redox activity (% of DA3003) in assay [2] was 3.6% [at 11.5 µM].

Take `C#Cc1cnc2[nH]c(=O)n(C(CC)CC)c2n1`: the Potency entry in assay [1] and in assay [2] was “inactive” in each case.

As to `NC(=O)c1ccc(OCC2NC(=O)C3CCCN3C2=O)cc1` (configuration not stated), the Potency entry in assay [1] and in assay [2] was “inactive” each time.

Take `COC1CC(=O)C23C(=O)NC(CC(C)C)C2C(C)C(C)=CC3/C=C(\C)CCC1O` (configuration not stated): the Potency result in assay [1] and in assay [2] was “inactive” throughout.

As to `CC(=O)O[C@H]1CC[C@@]2(CI)C(=CC[C@@H]3[C@@H]2CC[C@]2(C)[C@@H]([C@H](C)CCCC(C)C)CC[C@@H]32)C1`, the activity, negative = inhibition in assay [1] is -1.76% [at 11.6 µM]. In addition, the redox activity (% of DA3003) in assay [2] is -3.63% [at 11.5 µM].

Regarding `C[C@@H]1O[C@@H](OC[C@H]2O[C@@H](OCCc3ccccc3)[C@H](O)[C@@H](O)[C@@H]2O)[C@H](O)[C@H](O)[C@H]1O`, the Potency result in assay [1] and in assay [2] was “inactive” each time.

In the case of `COC(=O)[C@]12C(=O)C(C)=C(O)[C@@]1(C)C(C)=CC1[C@@]34CC[C@@H](OC(C)=O)C(C)(C)C3[C@H](C[C@]12C)OC4=O` (some centres not stated), the Potency entry in assay [1] and in assay [2] was “inactive” in each case.

Turning to `C/C=C(/C)C(=O)O[C@H]1C=C(C)C[C@H](OC(=O)c2ccc(O)cc2)C2[C@](O)(C(C)C)CC[C@@]21C` (some centres not stated), the Potency entry in assay [1] and in assay [2] was “inactive” in each case.

`CC1(C)CC2C(C1)C1(C)CCC13OC3(CO)C2O` (configuration not stated): the Potency entry in assay [1] and in assay [2] was “inactive” throughout.

As for `Nc1nonc1C(=Nc1ccc(F)c(Cl)c1)NO`, the Potency entry in assay [1] and in assay [2] was “inactive” in each case.

As for `C=CC(C)(O)CO[C@@H]1O[C@H](CO)[C@@H](O)[C@H](O)[C@H]1O` (some centres not stated), the Potency entry in assay [1] and in assay [2] was “inactive” each time.

For `CC(=O)c1c(C)cc(O)cc1O[C@@H]1O[C@H](CO)[C@@H](O)[C@H](O)[C@H]1O`, the Potency result in assay [1] and in assay [2] was “inactive” throughout.

For the compound `C[C@H]1[C@H](C)CC[C@]2(C(=O)O[C@@H]3O[C@H](CO)[C@@H](O)[C@H](O)[C@H]3O)CC[C@]3(C(=O)O)C(=CCC4[C@@]5(C)CC[C@H](O[C@@H]6O[C@H](CO)[C@@H](O)[C@H](O)[C@H]6O)C(C)(C)C5CC[C@]43C)[C@H]12` (some centres not stated), the activity, negative = inhibition in assay [1] is -1.27% [at 11.6 µM]. Moreover, the redox activity (% of DA3003) in assay [2] is 2.24% [at 11.5 µM].

As for `COC(=O)C1C(c2ccc(O)cc2)C(C(=O)OC)C1c1ccc(O)cc1` (configuration not stated), the Potency result in assay [1] and in assay [2] was “inactive” each time.

Consider `CC(=O)c1c(C)cc(O[C@@H]2O[C@H](CO)[C@@H](O)[C@H](O)[C@H]2O)cc1O`, for which the Potency entry in assay [1] and in assay [2] was “inactive” throughout.

`C=C1CCC2C(OC(=O)C2(O)COC(C)=O)C2C(=C)C(O)CC12` (configuration not stated): the Potency entry in assay [1] and in assay [2] was “inactive” each time.

In the case of `CC[C@@H](c1ccc(F)c(F)c1)n1c(C(=O)OC)c(-c2ccno2)[nH]c1=S`, the Potency entry in assay [1] and in assay [2] was “inactive” each time.

Turning to `C=C(C)C(=O)O[C@H]1C[C@@](C)(OC(C)=O)[C@@]2(O)CC[C@@](C)(O)[C@H](OC(C)=O)[C@@]23OC(=O)C(COC)=C13`, the Potency entry in assay [1] and in assay [2] was “inactive” throughout.

On to `CC(=O)OCC(=O)O[C@@H]1[C@H]2[C@@H](OC(=O)c3ccccc3)[C@@H](C)C[C@]2(O)[C@H](OC(C)=O)C2(C)[C@H]3CC(C)(C)C(=O)[C@@H]3CC1(OC(C)=O)[C@@H]2OC(C)=O` (some centres not stated), for which the Potency result in assay [1] and in assay [2] was “inactive” throughout.

With `CCC(C)(O)C(O)C(=O)OCc1ccc(O[C@@H]2O[C@H](CO)[C@@H](O)[C@H](O)[C@H]2O)cc1` (some centres not stated), the Potency result in assay [1] and in assay [2] was “inactive” in each case.

As to `COc1c(C)c(C(=O)c2ccc(N)c(C(=O)O)c2)n2ccccc12`, the Potency in assay [1] is 9.53 µM (active). Also, the Potency result in assay [2] is “inactive”.

For `C=Cc1cc(O)cc2nc(-c3ccc(O)c(F)c3)oc12`, the Potency result in assay [1] and in assay [2] was “inactive” in each case.

On to `OCCc1ccc(O[C@@H]2O[C@H](CO)[C@@H](O)[C@H](O)[C@H]2O)c(O)c1`, for which the Potency entry in assay [1] and in assay [2] was “inactive” each time.

Take `CC1CCC2C(C)(C)C(O)CCC2(C)C12Cc1c(O)cc3c(c1O2)CN=C3N` (configuration not stated): the Potency entry in assay [1] and in assay [2] was “inactive” each time.

For the compound `CC1=CC(=O)C2C(C)(C)CCCC2(C)C12CCC1(COC(=O)C1)O2` (configuration not stated), the Potency result in assay [1] and in assay [2] was “inactive” each time.

On to `COc1ccc2c(c1)O[C@H](O[C@@H]1O[C@H](CO)[C@@H](O)[C@H](O)[C@H]1O)C(=O)N2`, for which the Potency result in assay [1] and in assay [2] was “inactive” throughout.

Take `COc1cc(COC2OC(CO)C(O)C(O)C2O)cc(OC)c1O` (configuration not stated): the Potency entry in assay [1] and in assay [2] was “inactive” throughout.

For `CC(=O)O[C@H]1[C@H](C)[C@@H](O)[C@H]2[C@@H]1C=C(C(=O)O)[C@H]1C[C@@H]3[C@H]([C@H]21)[C@H]1C(=O)O[C@@H]2CC[C@@]3(C)O[C@]1(O)[C@@H]2C`, the Potency entry in assay [1] and in assay [2] was “inactive” throughout.

For the compound `O=C1Nc2ccc(O)cc2O[C@H]1O[C@@H]1O[C@H](CO)[C@@H](O)[C@H](O)[C@H]1O`, the Potency result in assay [1] and in assay [2] was “inactive” each time.

For the compound `C[C@@H]1C[C@H](O[C@@H]2O[C@H](CO[C@@H]3OC[C@](O)(CO)[C@H]3O)[C@@H](O)[C@H](O)[C@H]2O)CC(C)(C)[C@H]1/C=C/[C@@H](C)O`, the Potency result in assay [1] and in assay [2] was “inactive” each time.
